GSH fluor = GSH bead compound fluorescence profile | GSH beads flow cytometry, compound fluorescence 488/530 nm; stronger effect = higher value | fluorescence (KMESF) at 10 µM | hit rate 0.25% among 190,000 | AID 1776; in the data active means fluorescence above about 89;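 further: glutathione beads carrying GST-tagged Bcl family fusion proteins plus one bare bead set; values are compound well signal with DMSO vehicle wells as background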
RGS16-Gao HTS = regulators of human RGS16-Galphao interaction; bead-based flow cytometry RGS16-Galphao binding, fluorescence; actives lie on both sides; binding response (% of control), % at 10 µM; O15492+P09471; hit rate 0.38% among 220,000;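 further: Galphao activated by GDP with aluminum fluoride before binding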
Target sequence (O15492 whole entry, looked up): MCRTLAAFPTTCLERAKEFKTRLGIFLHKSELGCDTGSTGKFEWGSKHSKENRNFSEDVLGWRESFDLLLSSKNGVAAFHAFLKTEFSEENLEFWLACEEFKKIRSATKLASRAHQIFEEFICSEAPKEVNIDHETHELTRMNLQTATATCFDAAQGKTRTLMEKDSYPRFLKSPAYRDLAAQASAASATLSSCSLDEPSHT
Target sequence (P09471 whole entry, looked up): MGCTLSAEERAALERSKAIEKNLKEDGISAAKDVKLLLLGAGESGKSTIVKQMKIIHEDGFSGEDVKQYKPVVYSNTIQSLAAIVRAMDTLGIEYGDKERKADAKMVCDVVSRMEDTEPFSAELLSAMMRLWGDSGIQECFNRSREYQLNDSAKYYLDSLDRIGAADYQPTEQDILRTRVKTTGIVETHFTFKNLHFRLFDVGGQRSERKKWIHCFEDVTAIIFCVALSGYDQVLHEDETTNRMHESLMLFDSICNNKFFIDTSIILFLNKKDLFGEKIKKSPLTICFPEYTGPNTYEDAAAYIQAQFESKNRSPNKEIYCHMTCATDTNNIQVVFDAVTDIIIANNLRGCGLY
RGS7-Gao reg = regulators of human RGS7-Galphao interaction; hit rate 0.35% among 220,000; P09471; binding response (% of control), % at 10 µM; Multiplexed bead flow cytometry, RGS7-Galphao binding; actives lie on both sides; in the data active means binding response below about 49% or above about 150%; inconclusive means no clear call, values can overlap the other calls; inactive means in between;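 further: fluorescent Galphao held in activated GDP-AlF4 state binding bead-coupled RGS7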
Target sequence (P09471 whole entry, looked up): as above
RGS4-Gao reg = human RGS4-Galphao interaction regulation | AID 1415 | Multiplexed bead flow cytometry, RGS4-Galphao binding; actives lie on both sides | binding response (% of control), % at 10 µM | P09471 | hit rate 0.33% among 220,000; in the data active means binding response below about 49% or above about 150%; inactive means in between;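 further: fluorescent Galphao activated with aluminum fluoride binding bead-coupled RGS4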
Avidin bead fluor = avidin bead compound fluorescence profile. fluorescence (KMESF) at 10 µM. Avidin beads, compound fluorescence 488/530 nm, flow cytometry; stronger effect = higher value. hit rate 0.38% among 220,000; in the data active means fluorescence above about 47
RGS8-Gao = modulates binding of RGS8 to human Galphao | hit rate 0.34% among 220,000 | multiplexed bead flow cytometry; actives lie on both sides | P09471 | AID 1423 | response (percent of control binding), % at 10 µM; in the data active means response below about 60% or above about 140%; inactive means in between;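 further: Galphao activated as the GDP aluminium fluoride complex binding bead-coupled RGS8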
RGS4-Gao HTS = modulates binding between human RGS4 and Galphao; shares compounds with RGS16-Gao HTS; multiplexed bead flow cytometry, RGS–Galpha-o binding; RGS4–Galpha-o binding response, % at 10 µM; hit rate 99% among 1,600; AID 1504;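 further: fluorescently labeled Galpha-o bound to GDP with aluminium fluoride binding biotinylated RGS beads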
Biotin-avidin = counter-screen: compounds disrupting biotin binding to avidin beads. inhibition, % at 10 µM. 1,700 tested, under 10 active. streptavidin beads, fluorescein-biotin binding, flow cytometry. shares compounds with RGS16-Gao HTS;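 active means inhibition above 50%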;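 further: median green fluorescence of gated singlet beads compared with DMSO control wells; 0% = DMSO wells and 100% = complete loss of bead fluorescence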
RGS8-Gao single = RGS8-Galphao interaction regulation, single point confirmation | shares compounds with RGS16-Gao HTS | bead-based flow cytometry RGS8-Galphao binding, fluorescence; actives lie on both sides | binding response (% of control), % at 10 µM | hit rate 3% among 1,700; in the data active means binding response below about 72% or above about 130%; inactive means in between;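 further: Galphao activated as GDP AlF4 complex before binding bead RGS8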
RGS7-Gao confirm = RGS7-Galphao interaction regulation, single point confirmation. shares compounds with RGS16-Gao HTS. bead-based flow cytometry RGS7-Galphao binding; actives lie on both sides. response (percent of control binding), % at 10 µM. hit rate 7.8% among 1,700. AID 1837; in the data active means response below about 75% or above about 130%; inactive means in between;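 further: fluorescent Galphao activated with GDP and aluminum fluoride binding bead-coupled RGS7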
RGS16-Gao single = RGS16-Galphao interaction regulation, single point confirmation | shares compounds with RGS16-Gao HTS | bead-based flow cytometry, RGS16-Galphao binding; actives lie on both sides | response (% of control binding), % at 10 µM | hit rate 4% among 1,700 | AID 1838; in the data active means response below about 74% or above about 130%; inactive means in between;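 further: Galphao activated as the GDP aluminium fluoride complex binding bead-coupled RGS16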
RGS4-Gao single = RGS4-Galphao interaction regulation, single point confirmation. shares compounds with RGS16-Gao HTS. RGS4-Galphao binding, multiplexed bead flow cytometry; actives lie on both sides. binding response (% of control), % at 10 µM. hit rate 4% among 1,700; in the data active means binding response below about 74% or above about 130%; inactive means in between
RGS19-Gao conf = RGS19-Galphao interaction regulation, single point confirmation; hit rate 5% among 1,700; shares compounds with RGS16-Gao HTS; bead-based flow cytometry RGS19-Galphao binding; actives lie on both sides; AID 1841; response (percent of control binding), % at 10 µM; in the data active means response below about 50% or above about 160%; inactive means in between;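 further: 100% = no compound control and 0% = blank background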
Numbers without * were called inactive; i = inactive; ? = inconclusive; / = not tested or not shown; [ ] = another dose, or the depositor's remark. Sampled rows, rich in hits. Any-hit rate of the full collection: about 1.2%. Unless noted, how the calls were made is not given here.

SMILES	GSH fluor	RGS16-Gao HTS	RGS7-Gao reg	RGS4-Gao reg	Avidin bead fluor	RGS8-Gao	Biotin-avidin	RGS8-Gao single	RGS7-Gao confirm	RGS16-Gao single	RGS4-Gao single	RGS19-Gao conf	others
c1ccc(-c2nc(-c3ccco3)n3ccccc23)cc1	20	-2.4*	0.6*	-6.6*	-2	7.9*	1	90	87	91	97	83
CC(C)CCNC(=O)CCc1nnc(COc2ccccc2)o1	16	101	102	101	11	101	/	/	/	/	/	/
COc1ccc(NC(=O)CSc2ccccn2)cc1OC	29	102	99	100	15	101	/	/	/	/	/	/
CC(=O)Nc1cccc(CP(=O)(c2ccccc2)c2ccccc2)c1	/	99	?	105	6	98	/	/	/	/	/	/
O=C(Nc1cccc2ncccc12)c1cccnc1	17	/	/	/	/	/	-1	104	110	98	104	83
O=C(NC1CCCCC1)C(=S)NC1CCCCC1	16	100	?	100	9	99	/	/	/	/	/	/
CCCCN(CCCC)S(=O)(=O)c1ccc(NS(=O)(=O)c2ccc(NC(C)=O)cc2)cc1	6	99	102	102	6	102	/	/	/	/	/	/
CCCNC(=O)C(NS(=O)(=O)c1cccc2nsnc12)c1ccccc1 (stereo unspecified)	15	106	103	102	8	102	/	/	/	/	/	/
CCOc1cccc(C(=O)Nc2cccc(-c3nnc(-c4ccccc4)o3)c2)c1	20	93	89	93	8	95	/	/	/	/	/	/
CC(=O)c1c(C(C)=O)c(C)n(NC(=O)c2ccc(Cl)cc2)c1C	21	174	163*[activator]	194*[activator]	71*	108	-1	109	112	110	112	124
O=C1S/C(=C/c2ccc(N3CCOCC3)o2)C(=O)N1Cc1ccc(F)cc1	16	98	103	100	10	86	/	/	/	/	/	/
Cn1c(Cc2ccc3c(c2)OCO3)nnc1SCC(=O)NC1CCCC1	8	93	91	94	14	95	/	/	/	/	/	/
COc1cc(OC)c(N(C)S(=O)(=O)c2cccc(C(=O)OCC(=O)c3c[nH]c4ccccc34)c2)cc1Cl	13	24*	92	89	1	75	0	111	114	112	109	130	RGS4-Gao HTS=89*
Clc1cc2cccnc2c2ccccc12	10	i	-24*	-47*	-4	3.0*	-1	98	102	100	102	96
CCC(C)(C)n1nnnc1CN1CCN(c2ccc(OC)cc2)CC1	13	99	107	102	9	97	/	/	/	/	/	/
N#Cc1nc(-c2ccccc2F)oc1NCCN1CCOCC1	23	275	134	149	2	176*[activator]	-1	98	99	96	97	92	RGS4-Gao HTS=149*
COc1ccc(CCNC(=O)/C=C/c2ccc(C)cc2)cc1OC	22	103	101	103	12	103	/	/	/	/	/	/
CCOC(=O)c1c(-c2ccccc2)oc2ccc(O)c(CN(C)C)c12	25	100	98	96	11	100	/	/	/	/	/	/
O=C(Nc1ccc(Cl)c(C(F)(F)F)c1)C(=O)N1CCCCC1	10	46	95	97	5	85	/	/	/	/	/	/
CC1CN/C(=C\C(=O)c2ccc(Cl)cc2)C(=O)N1 (stereo unspecified)	14	111	100	101	6	103	/	/	/	/	/	/
CC(=O)Nc1cnc2ccccc2n1	24	108	181*[activator]	113	102*	102	0	100	102	97	96	91	RGS4-Gao HTS=113*
C=CCn1c(Cc2c[nH]c3ccccc23)n[nH]c1=S	33	103	100	100	10	102	/	/	/	/	/	/
O=C(COC(=O)c1cc(S(=O)(=O)NCc2ccccc2)ccc1O)c1cc2ccccc2o1	/	98	?	98	9	100	/	/	/	/	/	/
Cc1nc(Cl)c(C(=O)NCCC(C)C)c(C)c1[N+](=O)[O-]	8	178*[activator]	107	105	7	115	1	97	95	96	96	80	RGS4-Gao HTS=105*
COc1ccc(C(=O)NCCc2nnc(SCC(=O)Nc3ccccc3F)n2C)cc1	21	107	166*[activator]	111	80*	100	1	100	95	98	98	104	RGS4-Gao HTS=111*
Cc1ccc(C(C(=O)NCC2CCCO2)N(Cc2ccccc2)C(=O)c2ccc(-c3ccccc3)[nH]2)o1 (stereo unspecified)	11	101	94	97	4	97	/	/	/	/	/	/
C=CCSC1=NC(N)=C(C#N)C2(CCCCC2)C1C(N)=O (stereo unspecified)	19	36	86	91	18	86	/	/	/	/	/	/
CC12c3ccccc3C(c3ccccc31)C1C(=O)N(c3cccnc3)C(=O)C12 (stereo unspecified)	16	102	102	104	16	103	/	/	/	/	/	/
Cc1ccc(CNc2cnn(C34CC5CC(CC(C5)C3)C4)c(=O)c2Cl)cc1	22	5.8*	7.4*	0.2*	-2	11*	-1	99	94	98	92	101
COc1ccc(NC(=O)c2ccc(COCC(F)(F)C(F)F)cc2)cc1	13	25*	93	78	2	68	0	104	103	104	102	118	RGS4-Gao HTS=78*

Bioassay records as filed in PubChem.
